High-throughput results as filed in PubChem.
D1 ag – activates the human D1 dopamine receptor; P21728; HEK293 T-REx D1 cells, calcium flux, agonist mode; activation, % at 2 µM; hit rate 1% among 360,000; in the data active means activation above about 30%; further: 0% is about no effect
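Tetracycline-induced HEK293 TREx D1 cells, force-coupled to calcium signalling, were dye-loaded with a no-wash calcium kit. Compound was pin-added after a 10 s baseline. Fluorescence was read kinetically at 1 cycle/s for 180 s, with calcium rises flagged as agonism.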
D1 antagonist – human D1 dopamine receptor antagonism | P21728 | HEK293 TREx D1 cells, calcium flux, dopamine EC80; stronger effect = lower value | activity change, negative = inhibition, % at 10 µM | hit rate 3.2% among 360,000 | AID 504652; in the data active means activity change below about -30%; further: on the % scale 0 is the no-effect control and ±100 the full control effect
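Inducible Hek293 Trex D1 cells (tetracycline, overnight, 30 C). Calcium dye 30–90 min RT. Antagonist mode: EC80 dopamine added after 180 s compound read.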
D1 PAM – human D1 dopamine receptor positive modulation. P21728. AID 504651. HEK293 TREx D1 cells, calcium flux, dopamine EC20 potentiation. hit rate 0.036% among 360,000. potentiation, % at 10 µM; in the data active means potentiation above about 30%; further: 0% is about no effect
DRD3 agonist – activates the human D3 dopamine receptor | max activation, % | hit rate 0.58% among 410,000 | P35462 | D3R DiscoveRx beta-arrestin cells, luminescence, 90 min; in the data active means max activation above about 30%; further: 0% is about no effect
Target sequence (P35462 whole entry, looked up): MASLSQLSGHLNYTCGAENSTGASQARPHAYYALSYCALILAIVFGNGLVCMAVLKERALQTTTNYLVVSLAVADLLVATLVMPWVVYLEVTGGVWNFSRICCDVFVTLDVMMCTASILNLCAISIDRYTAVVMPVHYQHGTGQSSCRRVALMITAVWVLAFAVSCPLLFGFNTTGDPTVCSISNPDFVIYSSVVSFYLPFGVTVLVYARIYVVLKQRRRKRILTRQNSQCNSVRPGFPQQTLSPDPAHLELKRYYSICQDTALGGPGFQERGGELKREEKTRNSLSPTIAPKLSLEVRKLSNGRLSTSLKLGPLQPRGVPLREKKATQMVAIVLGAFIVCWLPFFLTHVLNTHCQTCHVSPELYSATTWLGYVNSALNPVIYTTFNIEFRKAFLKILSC
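Cells at 1500/well, incubated overnight, then treated with pinned compounds (dopamine as control) for 90 min at 37 degrees C. DiscoveRx reagent added for 30 - 60 minutes at room temperature; luminescence read.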
DRD3 antagonist – blocks the human D3 dopamine receptor | D3R cells, DiscoveRx beta-arrestin luminescence, antagonist mode; stronger effect = lower value | max response, negative = inhibition, % | hit rate 2.5% among 360,000 | P35462; in the data active means max response below about -50%; inconclusive means no clear call, values can overlap the other calls; further: on the % scale 0 is the no-effect control and ±100 the full control effect
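Cells plated overnight at 1500 cells/well, then exposed to library compounds with dopamine controls for 90 minutes at 37 degrees C. DiscoveRx reagent added for 30–60 minutes at room temperature; luminescence read, quantitative HTS format.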
* = called active by the depositor; ? = inconclusive; nt = not tested or not shown; + = active, no number. In the library only some 6.1% were active in any assay of this set; here they are far more common.

SMILES	D1 ag	D1 antagonist	D1 PAM	DRD3 agonist	DRD3 antagonist
Cc1cc(/C=C2/C(=O)N(C)C(=S)N2C)ccc1N1CCCC1	127*	nt	8	8	-17
COC(=O)c1ccc2c(c1)C(=O)/C(=C/c1ccc(O)cc1)O2	88*	2	-4	2	11
COc1ccc(NS(=O)(=O)c2c(C)n(C)c(=O)n(C)c2=O)cc1OC	0	-31*	0	2	2
COc1ccc(Cl)cc1-c1cc(C(=O)NCc2ccccc2)[nH]n1	nt	nt	nt	-23	-59*
CC(C)Oc1ccc(CNC(=O)c2ccc(CN3CC(=O)N4CCCCC4C3=O)cc2)cc1 (centres undefined)	-2	-13	5	-15	nt
CCCCCCN1C[C@H](n2cc(C3CC3)nn2)[C@@H](O)C[C@@H]1c1ccc(OC)cc1	nt	nt	nt	-11	-20
O=C(Cc1cccc(NC(=O)C2CCCN(C(=O)CCc3ccccc3)C2)c1)Nc1ccc(C(=O)N2CCCCC2)cc1 (centres undefined)	nt	nt	nt	-34	-52*
COc1ccccc1CNC(=O)C1CCN(Cc2nc(-c3ccc(OC)c(OC)c3)oc2C)CC1	1	-4	-4	-4	nt
COc1ccc(NC(=O)Cn2cc(S(=O)(=O)c3ccccc3)c(=O)c3cc(C)ccc32)cc1Cl	7	-7	-3	5	nt
COc1cc(OC)c(C2=NOC(C(=O)N3CCCc4ccccc43)C2)cc1Cl (centres undefined)	2	5	-3	32*	5
Cc1ccc(S(=O)(=O)/N=C(/NC(=S)Nc2ccccc2)c2ccccc2)cc1	0	13	-2	2	5
Cc1ccc(NC(=O)CN2C(=O)CCn3nc(-c4cccn4C)cc32)cc1	1	-1	1	3	nt
O=C(COc1cccc2c1CCN(Cc1ccccc1F)C2=O)N1CCCCC1	3	-10	1	2	4
C=CC1=C(C(=O)O)N2C(=O)[C@@H](NC(=O)/C(=N/OCC(=O)O)c3csc(N)n3)[C@H]2SC1 (stereo in doubt)	nt	nt	nt	1	nt
CCC/C(O)=C1\C(=O)CC(C)(C)CC1=Nc1ccc(OC)cc1	1	-6	51*	-7	8
O=C(CCC(=O)N(CC(=O)NC1CCCC1)c1ccccc1F)Nc1nccs1	2	-9	-2	4	1
CCOC(=O)N1CCN(C(=O)c2c[nH]c3ccc(S(=O)(=O)N(C)c4ccccc4C)cc3c2=O)CC1	2	-34*	-10	3	11
Cc1ccc(N2C(=O)C(CC(=O)Nc3cccc(F)c3)N(CCc3ccccc3F)C2=O)cc1 (centres undefined)	0	2	1	-24	nt
CCCCC1CCC(C(=O)N2CC(=O)Nc3ccc(C)cc3C2c2ccc(F)cc2)CC1 (centres undefined)	5	-53*	0	-1	nt
COc1ccc2c(c1)CCc1c(C(=O)Nc3ccc(OC)c(OC)c3)noc1-2	6	-12	-4	34*	14
COc1ccc(CCNC(=O)c2cc(S(=O)(=O)N3CCCCC3)ccc2Cl)cc1	20	-17	3	-9	-8
CC1(c2ccc(OC(F)F)cc2)NC(=O)N(CC(=O)Nc2ccc(S(N)(=O)=O)cc2)C1=O (centres undefined)	4	-1	-1	-1	-1
COCCNC(=O)C1c2ccccc2C(=O)N(CCOC)C1c1ccc(F)cc1 (centres undefined)	2	16	2	1	13
COc1ccc(-c2nc(SCC(=O)Nc3ccc4c(c3)OCO4)c(-c3ccc(F)cc3)[nH]2)cc1OC	4	-36*	-3	-4	nt
CCC1CCCCN1C(=O)c1sc(-n2nc(C)c(Cc3ccccc3)c2C)nc1C (centres undefined)	-1	-10	1	-13	nt
SMILES	D1 ag	D1 antagonist	D1 PAM	DRD3 agonist	DRD3 antagonist
O=C(NCc1ccccc1)[C@@H]1CCCN1C(=O)[C@@H]1CCCN1C(=O)c1cccs1	nt	nt	nt	-2	17
CCCCN(C)CCNC(=O)Cn1ncc2c3ccccc3n(CCC)c2c1=O	0	0	6	-19	nt
CCC1Nc2ncnc(N3CCN(c4ccccc4)CC3)c2N(Cc2ccc(Br)cc2)C1=O (centres undefined)	3	4	-2	-88	+
O=C(NCCc1ccc(Cl)cc1)c1ccc(=O)[nH]c1	2	-6	-2	-2	-5
COc1ccc(-c2c(-c3ccsc3)oc(=O)c3cc(OC)c(OC)cc23)cc1	0	nt	-2	39*	61
COc1cc2c(cc1NC(=O)CN(C)Cc1ccc(OC)c(OC)c1)oc1ccccc12	5	-2	-9	38*	43
CCOCCCNCc1cccc(OC)c1	3	-24	3	-6	10
Cc1cccc2c(=O)cc(CSc3ccccc3NC(=O)C(C)(C)C)[nH]c12	2	1	4	-6	nt
CN(C)/C=c1\sc2c(C#N)cc(C(=O)c3ccc(Br)cc3)n2c1=O	-1	-51*	-6	8	-6
Cc1nnc(SCc2cc(=O)n3cccc(C)c3n2)s1	0	-47*	2	-22	nt
COc1ccc(NC(=O)Nc2ccc([N+](=O)[O-])cc2)cn1	35*	-52*	-4	-14	?
NC(=O)C1=C[C@@H](c2ccc(C(F)(F)F)cc2)C[C@@H](OCc2ccc(CO)cc2)O1	-3	-13	0	-7	-56*
CCCCCn1c(CCCNC(=O)c2ccc(Cl)cc2)nc2ccccc21	7	3	-1	-8	nt
CN(CC(=O)NCc1cccs1)S(=O)(=O)c1cccc2cccnc12	1	7	nt	-9	0
Cc1cc(C(=O)CN2C(=O)NC(C)(c3ccc(F)c(F)c3)C2=O)c(C)n1C1CC1 (centres undefined)	nt	nt	nt	4	8
O=C(COC(=O)c1cc(S(=O)(=O)N2CCOCC2)ccc1Cl)c1ccc[nH]1	nt	nt	nt	-2	-20
N#Cc1ccc(C[C@@H](NS(=O)(=O)c2ccc(C(=O)O)cc2)C(=O)O)cc1	2	-35*	-5	nt	nt
CN(C)C(=N)c1n[nH]nc1SCc1ccc(Cl)c(Cl)c1	0	-36*	-3	-5	-10
CC(=O)Nc1ccc(S(=O)(=O)N2CCN=C2SCc2cccc(C)c2)cc1	8	-22	-11	2	17
CCOC(=O)c1sc2nc(CSc3ccccc3)nc(N3CCC(C(N)=O)CC3)c2c1C	19	12	-3	-18	-8
Cc1ccc(NC(=O)CCC(=O)NN=Cc2ccc(C)o2)c(C)c1	nt	nt	nt	-5	?
CCNC(=O)c1c(NC(=O)c2cc(=O)c3ccc(C)c(C)c3o2)sc2c1CCCC2	-1	2	1	-5	nt
CC(C)(C)c1cc(C(=O)N/N=C/c2cc3c(cc2Br)OCO3)n[nH]1	3	-14	-2	-24	-88*
COc1cc(C2CC(=O)c3c([nH]c(C(=O)OC4CCCCC4)c3C)C2)cc(OC)c1OC (centres undefined)	6	-9	1	1	nt
C=CC[n+]1c(-c2ccc(Cl)cc2Cl)csc1Nc1c(C)n(C)n(-c2ccccc2)c1=O	4	-18	-1	-27	-81*
Cc1ccc2c(C)c(C(=O)N(C)C(C)c3ccncn3)oc2c1C (centres undefined)	2	16	6	2	0
C[C@@H]1O[C@@H](OC[C@H]2O[C@@H](Oc3c(-c4ccc(OCCO)c(OCCO)c4)oc4cc(OCCO)cc(O)c4c3=O)[C@H](O)[C@@H](O)[C@@H]2O)[C@H](O)[C@H](O)[C@H]1O	nt	nt	nt	3	nt
